Data: PubChem BioAssay (NCATS)
Inconclusive results are not listed. The source made the active and inactive calls. The call rests on the fitted dose curve; in most records, active means well fitted inhibition curve with a large enough effect; inconclusive means small, poorly fitted or top-dose-only effect; inactive means flat fitted curve, though single readings scatter.

Test system: HaCat
Experiment: Cytotoxic Profiling of Annotated Libraries Using Quantitative High-Throughput Screening (AID 1296008); further: nearly all actives have a fitted effect of over 60% in size
Settings: Five cell lines viability, CellTiter-Glo ATP luminescence, 48-72 h; max response: stronger effect = lower value
Summary of the method: (§1)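 Compounds were pin-transferred onto cells and incubated 48 or 72 hr at 37 degree Celsius, 95% humidity. CellTiter-Glo was added, plates sat 10 min at room temperature, then ATP-coupled luminescence was imaged as the viability read-out.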
On the % scale 0 is the no-effect control and ±100 the full control effect; potency means the concentration at half of the fitted maximal effect.

Compound	Potency	outcome	max response
O=C(NNc1nc2cc(F)ccc2n2cccc12)c1cnccn1	3.26 µM (active)		
O=C(Nc1nc2ccc([N+](=O)[O-])cc2s1)C1CCCCC1		inactive	
O=C1c2ccc(Nc3ccc(F)cc3F)cc2CCc2ccc(OCC(O)CO)cc21 (configuration not stated)			0.902% (inactive)
CC1(C)OC[C@H](NC(=O)Nc2ccc(Br)cc2Br)[C@H](c2ccccc2)O1			-5.94% (inactive)
COc1cc(CN(CCN)C(=O)c2cccs2)ccc1OCc1ccccc1			-3.01% (inactive)
CC(=O)Nc1cccc(Nc2ncnc(N3CCC(OCc4ccc(OC(F)(F)F)cc4)CC3)n2)c1C			-26.7% (inactive)
CO[C@H]1[C@@H](O)[C@H](O[C@H]2CC[C@@]3(C)C(CCC4C3CC[C@]35COC6(COC(=O)C6)C3CCC45O)C2)O[C@@H](C)[C@@H]1OC1OC(CO)C(OC2OC(CO)C(O)C(O)C2O)C(O)C1O (some centres not stated)			-26.8% (inactive)
NC(N)=NC(=O)c1cnn(-c2cccc3ncccc23)c1C1CC1			-2.12% (inactive)

Test system: NIH3T3
Experiment: as above
Settings: Five cell lines viability, CellTiter-Glo ATP luminescence, 48-72 h; max response: stronger effect = lower value
Summary of the method: as §1

Compound	outcome	max response	Potency
CCCCCCCOc1cc2c(cc1/C(C)=C/c1ccc(C(=O)O)cc1)C(C)(C)CCS2(=O)=O	inactive		
Cc1c(OCc2cccc(-c3ccc(C(=O)O)cc3)c2)cc2c(c1C)C(=O)C(C1CCCC1)C2 (configuration not stated)		-4.46% (inactive)	
CC(=O)OC1C(OC(=O)c2ccccc2)C2C(=C(C)CCC2(C)C)C23CCC(C)(C2)C(=O)CC13 (configuration not stated)		-18.4% (inactive)	
CCN(Cc1cc(Nc2nc(C)cn3c(-c4cn[nH]c4)cnc23)sn1)C(C)(C)CO			0.461 µM (active)
CNC(=O)c1cc(Oc2ccc(NC(=O)c3cccc(C(F)(F)F)c3)cc2)ccn1		-24.9% (inactive)	
O=C(NS(=O)(=O)c1ccc(Br)s1)c1ccc(Cl)cc1Cl		-6.08% (inactive)	
COc1cc(O)c2c(c1)/C=C/C[C@H](O)[C@H](O)C(=O)/C=C\C[C@H](C)OC2=O			5.8 µM (active)
CCOc1cc(C(C)(C)C)ccc1C1=NC(C)(c2ccc(Cl)cc2)C(C)(c2ccc(Cl)cc2)N1C(=O)N1CCN(CCCS(C)(=O)=O)CC1 (configuration not stated)			9.2 µM (active)
NC(=O)CCCSc1nc(N)nc(-c2c(Cl)cc3c4c(cccc24)COC3)n1			0.731 µM (active)
CC(F)(F)CN1CCOc2c(nn(-c3ccccc3Cl)c2-c2ccc(Cl)cc2)C1=O		-14.8% (inactive)	
CCCn1ncc(CN2CCCC(C(=O)c3cccc(OC(C)C)c3)C2)c1C (configuration not stated)		-15.4% (inactive)	
CC(C)=C[C@@H]1[C@H](CO[C@@H]2O[C@H](CO)[C@@H](O)[C@H](O)[C@H]2O)C1(C)C		4.21% (inactive)	
O=C(Nc1ccccc1)c1ccc(Nc2nnc(-c3ccc(O)cc3)c3ccccc23)cc1		-26.5% (inactive)	
CCc1cc2c(cc1CC)CC(NCC(O)c1ccc(O)c3[nH]c(=O)ccc13)C2 (configuration not stated)		2.82% (inactive)	
COC(=O)C[C@H]1[C@]2(C)C3=C(C)[C@H](c4ccoc4)C[C@H]3O[C@@H]2[C@H](O)C2[C@](C)(C(=O)OC)C=CC(=O)[C@@]21C (some centres not stated)		3.36% (inactive)	
COc1cccc(-c2cc(F)ccc2C2Cc3nc(N)nc(C)c3C(=O)N2)n1 (configuration not stated)			0.058 µM (active)
CCC(C)CNCC(=O)N1CCc2sccc2C1COc1cccc(C)c1 (configuration not stated)		-25.4% (inactive)	
C/C=C/[C@@H]1C=C[C@@H]2C[C@H](C)CC[C@H]2[C@]1(C)/C(O)=C1/C(=O)[C@@H](CO)N(C)C1=O	inactive		
Cc1cc(C(C)Nc2ccccc2C(=O)O)c2nc(N3CCOCC3)cc(=O)n2c1 (configuration not stated)			23.1 µM (active)
CCc1cccc(CC)c1-n1c(C=C(C)C)c(C(=O)N2CCNCC2)cc(-c2nc(-c3ccc(C(F)(F)F)cc3)cs2)c1=O		-4.22% (inactive)	

Compound	outcome	max response	Potency
Cc1noc(C)c1-c1cc(O)cc(C(O)c2ccccc2)c1 (configuration not stated)			10.3 µM (active)
CCCc1ccc(OCC(=O)N(Cc2nc(-c3cccnc3)no2)C(C)C)cc1		-9.24% (inactive)	
CC1(C)CC[C@]2(C(=O)O)CC[C@]3(C)C(=CCC4[C@@]5(C)C[C@@H](O)[C@H](O)[C@@](C)(CO)C5CC[C@]43C)[C@@H]2[C@@H]1O (some centres not stated)		4.68% (inactive)	
C[C@@H](Nc1ncnc2[nH]c(-c3ccc(O)cc3)cc12)c1ccccc1			14.6 µM (active)
CC(=O)NC(C)c1cnc(-c2cnc(Oc3ccc(OC(C)C)cc3)s2)s1 (configuration not stated)		0.946% (inactive)	
C/C(=C/C=C\C=C\Cc1cnco1)[C@@H](O)C(C)(C)C(N)=O		-15.3% (inactive)	
COc1cc(C(C)C)c(Oc2cnc(N)nc2N)cc1I		-1.33% (inactive)	
Cc1nc2c(C(F)(F)F)cccc2nc1-c1ccc(-c2cccc(S(C)(=O)=O)c2)cc1		-12.4% (inactive)	
O=C(NCCCN1CCOCC1)c1cnn2c(-c3ccccc3)cc(-c3ccccc3)nc12		-12.1% (inactive)	
COC(=O)c1cc(Br)cnc1N1CCC(NC2CCCCC2)C(O)C1 (configuration not stated)	inactive		
CC(=O)Nc1nc(C)c(-c2nc(N3CCCC(O)C3)no2)s1 (configuration not stated)			18.4 µM (active)
O=C(NNc1nc2cc(F)ccc2n2cccc12)c1cnccn1			4.11 µM (active)
O=C(Nc1nc2ccc([N+](=O)[O-])cc2s1)C1CCCCC1		-1.61% (inactive)	
O=C1c2ccc(Nc3ccc(F)cc3F)cc2CCc2ccc(OCC(O)CO)cc21 (configuration not stated)		-2.95% (inactive)	
CC1(C)OC[C@H](NC(=O)Nc2ccc(Br)cc2Br)[C@H](c2ccccc2)O1		0.948% (inactive)	
COc1cc(CN(CCN)C(=O)c2cccs2)ccc1OCc1ccccc1		-11.2% (inactive)	
CC(=O)Nc1cccc(Nc2ncnc(N3CCC(OCc4ccc(OC(F)(F)F)cc4)CC3)n2)c1C		-3.89% (inactive)	
CO[C@H]1[C@@H](O)[C@H](O[C@H]2CC[C@@]3(C)C(CCC4C3CC[C@]35COC6(COC(=O)C6)C3CCC45O)C2)O[C@@H](C)[C@@H]1OC1OC(CO)C(OC2OC(CO)C(O)C(O)C2O)C(O)C1O (some centres not stated)	inactive		
NC(N)=NC(=O)c1cnn(-c2cccc3ncccc23)c1C1CC1		-11.3% (inactive)	
